Compound activity (PubChem BioAssay)
Only some compounds are listed: those with a hit (about 4.2% of all), similar ones and a draw of the others.
tim23-1 inh: growth inhibitors of tim23-1 mutant yeast. 1.3% of 330,000 active. inhibition, % at 20 µM. S. cerevisiae tim23-1 growth, BacTiter-Glo luminescence, 24 h. AID 463212;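 active = growth inhibition of the mutant yeast at or above 50%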;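 note: temperature-sensitive mutant grown at 25 °C; plate controls were DMSO-treated mutant yeast for no effect and medium wells lacking yeast for full effect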
TIM10 inh: TIM10 yeast growth inhibition; S. cerevisiae TIM10 strain growth, BacTiter-Glo luminescence, 24 h; inhibition, % at 10 µM; 1.4% of 330,000 active;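 active = inhibition of 40% or more at the single tested concentration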;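 note: wild-type TIM10 isogenic control strain grown at permissive 25 °C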
NLRP3 yeast inh: NALP3 inhibition in yeast; Yeast reconstituted NLRP3/ASC/caspase-1, beta-gal luminescence, 24 h; inhibition, % at 10 µM; 0.39% of 330,000 active; AID 2825;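 active = inhibition of 50% or more; inactive = inhibition below 50%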;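 note: plate controls were induced DMSO wells for no effect and uninduced yeast grown without galactose for full effect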
NALP1 inh: blocks the NALP1 inflammasome reconstituted in yeast; S. cerevisiae NALP1/ASC/caspase-1 growth, X-gal OD620, 72 h; inhibition, % at 10 µM; 0.61% of 280,000 active; in the data active = inhibition mostly above about 24%, no sharp cut-off; inactive = mostly below about 32%
V-ATPase pHluor: yeast V-ATPase proton transport regulation by pHLuorin. response, % at 10 µM. AID 504577. 0.37% of 350,000 active. S. cerevisiae, pHLuorin cytosolic pH fluorescence; in the data active = response mostly above about 7.3%, no sharp cut-off; inactive = mostly below about 5.4%; note: actives read high
tim10-1 inh: growth inhibitors of tim10-1 mutant yeast. S. cerevisiae tim10-1 ts strain growth, BacTiter-Glo, 24 h. 2.2% of 330,000 active. inhibition, % at 20 µM;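 active = inhibition of at least 40%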;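 note: mutant grown at 25 °C; 0% = DMSO wells with yeast and 100% = wells holding no yeast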
tim10-1 confirm: confirmation of tim10-1 mutant yeast growth inhibitors; 56% of 7,400 active; shares compounds with tim10-1 inh; inhibition, % at 20 µM; S. cerevisiae tim10-1 ts strain growth, BacTiter-Glo, 24 h;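 active = inhibition of yeast growth at or above a set limit in either of two repeat tests at 20 µM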;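 note: tim10-1 mutant grown at permissive 25 °C to find synthetic lethal compounds; 0% = DMSO yeast wells and 100% = medium wells without yeast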
TIM10 conf: TIM10 yeast growth inhibition, confirmed. S. cerevisiae tim10 strain growth, BacTiter-Glo luminescence, 24 h. inhibition, % at 10 µM. shares compounds with TIM10 inh. 63% of 4,600 active. AID 463215;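 active = inhibition of yeast growth at or above a set limit in either of two replicates at 10 µM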;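 note: this counterscreen used the strain with wild-type TIM10; 0% = yeast with DMSO and 100% = medium wells lacking yeast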
tim23-1 conf: confirmation of tim23-1 mutant yeast growth inhibitors. AID 463218. inhibition, % at 20 µM. 83% of 4,400 active. S. cerevisiae tim23-1 growth, BacTiter-Glo luminescence, 24 h. shares compounds with tim23-1 inh;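 active = inhibition above about 39% in either of two replicate wells at 20 µM, limit read from the data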;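 note: temperature-sensitive tim23-1 mutant grown at 25 °C; 0% = DMSO wells with yeast and 100% = medium wells without yeast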
* = called active by the depositor; x = no result shown.

SMILES	tim23-1 inh	TIM10 inh	NLRP3 yeast inh	NALP1 inh	V-ATPase pHluor	tim10-1 inh	tim23-1 conf	others
Cc1ccccc1N1CCN(C2CCCN(C(=O)COc3ccccc3)C2)CC1 (stereo not drawn)	11.4	12.3	18.2	18.8	3.7	23.9	x
CC1CN(c2ccc([N+](=O)[O-])c(N3CCCCC3)c2)CCN1 (stereo not drawn)	2.3	13.4	1.9	23.0	-3.1	12.2	x
C[C@]12CC[C@H](OC(=O)CCC(=O)O)CC1=CCC1C2CC[C@@]2(C)C1CC[C@@H]2OC(=O)CCC(=O)O (stereo partly drawn)	20.8	-5.7	37.2	x	6.2	-2.8	x
O=c1[nH]c(O)c(/C=C2/C=CC(c3cc(Cl)ccc3Cl)=N2)c(=O)[nH]1	53.6*	51.7*	0.5	x	-1.4	32.0	58.6*	TIM10 conf=51.7*
Cc1nc2c(=O)n(C)c(=O)nc-2n(C)n1	54.3*	23.8	25.5	-11.9	-2.1	42.5*	63.0*	tim10-1 confirm=22.5
OC(CN1CCCCC1)c1c[nH]c2ccccc12 (stereo not drawn)	10.4	0.9	15.6	-8.3	-3.3	14.4	x
C=C(C)C(Cc1c(OC)ccc(C(=O)/C=C/c2ccc(O)cc2)c1O)OO (stereo not drawn)	75.2*	45.8*	44.8	x	5.6	43.8*	76.4*	tim10-1 confirm=64.8*;TIM10 conf=69.2*
O=Cc1cn(Cc2c(F)cccc2Cl)nc1-c1ccccc1	55.0*	38.8	35.1	x	4.6	39.3	40.4*
CCOC(=O)c1ccc(N2C(=O)CC(N3CCC(C#N)(c4ccccc4)CC3)C2=O)cc1 (stereo not drawn)	41.8	41.8*	7.4	7.6	0.8	38.3	x	TIM10 conf=32.9*
C[C@]12CC[C@H](OS(=O)(=O)O)CC1=CC[C@@H]1[C@@H]2CC[C@]2(C)C(=O)CC[C@@H]12	8.3	6.1	8.7	x	-0.1	2.5	x
CCc1ccc(-c2nn(Cc3ccccc3)cc2C=O)cc1	54.3*	29.7	34.8	-12.8	-1.1	32.5	58.0*
Cn1cnc(CCN)c1	3.4	40.4*	6.9	x	2.6	22.5	x	TIM10 conf=23.1
CN(C)C(=O)O/N=C(\N)COc1ccc(C(C)(C)C)cc1	58.8*	72.7*	5.6	13.7	3.2	13.9	53.8*	TIM10 conf=81.0*
CCC(=NCc1ccco1)c1c(O)n(C2CCCCC2)c(=O)[nH]c1=O	42.0	40.2*	5.5	3.3	7.0	34.3	x	TIM10 conf=23.9
O=Cc1cn(Cc2ccc(Br)cc2)c2ccccc12	59.5*	24.5	38.8	18.1	-1.1	26.9	39.0
CCCCCCCCc1ccc(O)cc1	50.5*	-1.5	15.0	x	27.4*	16.5	39.5*
Clc1ccc(C(c2ccc(Cl)cc2)n2cc[n+](CC(OCc3ccc(Cl)cc3Cl)c3ccc(Cl)cc3Cl)c2)cc1 (stereo not drawn)	88.4*	84.7*	21.7	x	-0.2	92.9*	76.6*	tim10-1 confirm=89.8*;TIM10 conf=-8.6
CCCCCCCCn1sccc1=O	65.2*	53.8*	8.4	x	36.6*	-129.1	-91.5	TIM10 conf=57.8*
Cn1c(O)c(C(=NCCc2c[nH]c3ccccc23)c2ccccc2)c(=O)n(C)c1=O	23.2	7.4	16.7	17.7	1.4	17.8	x
CCOP(=O)(OCC)C(NC(=O)c1cccc2ccccc12)C(Cl)(Cl)Cl (stereo not drawn)	19.9	-6.6	2.4	26.9	0.0	28.1	x
Cc1cccc(OP(=O)(NCc2ccccc2)Oc2cccc(C)c2)c1	38.0	33.9	11.7	24.8	-0.1	25.7	x
COc1ccc(C2c3c(nc(C)[nH]c3=O)Oc3c2c(=O)oc2ccccc32)cc1 (stereo not drawn)	4.6	10.1	3.9	x	x	-1.0	x
C[C@]12CC[C@@H](O)C[C@@H]1CC[C@@H]1[C@@H]2CC[C@]2(C)C(=O)[C@H](O)C[C@@H]12	x	x	x	x	-0.6	x	x
Cc1ccc(S(=O)(=O)Oc2ccccc2C=C2C(=O)N(C)C(=O)N(C)C2=O)cc1	72.9*	38.4	1.6	7.3	-1.8	32.8	75.4*
Cc1ccccc1-n1c(-c2ccc([N+](=O)[O-])cc2)nc2ccccc2c1=O	31.8	13.0	-0.8	39.3	-0.5	34.9	x
SMILES	tim23-1 inh	TIM10 inh	NLRP3 yeast inh	NALP1 inh	V-ATPase pHluor	tim10-1 inh	tim23-1 conf	others
C[N+](C)(C)CCc1ccc(O)cc1	-15.9	-0.5	5.4	-14.5	-1.3	-10.5	x
C[C@]12CC[C@@H](O)CC1=CCC1C2CC[C@@]2(C)C1C[C@@H](F)[C@H]2O (stereo partly drawn)	x	x	x	x	7.2	x	x
O=c1cccc2n1CC1CC2CN(c2ncnc3c2cnn3-c2ccc(Cl)cc2)C1 (stereo not drawn)	35.3	44.0*	0.4	-0.5	0.4	39.8	x	TIM10 conf=9.9
CCNC(=O)NC(=O)C(C)OC(=O)c1c(C)nn(Cc2ccccc2Cl)c1Cl (stereo not drawn)	9.4	25.5	2.7	20.3	-1.0	13.5	x
COCCO[C@H]1CC[C@@]2(C)C(=CCC3C2CC[C@@]2(C)C3CC[C@]2(C)O)C1 (stereo partly drawn)	35.3	9.3	41.2	x	2.3	12.3	x
c1csc(CN2CCNCC2)c1	-22.2	-35.9	-12.7	-9.9	-1.4	-9.5	x
NC(N)=N/N=C/c1ccc(N(c2ccccc2)c2ccccc2)cc1	70.7*	22.4	26.0	26.5	1.9	-27.4	27.3*
Cc1cc(C=C2C(=O)NC(=S)NC2=O)c(C)n1C1CCCC1	55.3*	46.2*	19.8	27.6	-0.4	38.4	54.8*	TIM10 conf=45.0*
O=c1c2ccccc2nc(/C=C/c2ccccc2F)n1-c1ccccc1O	54.2*	32.7	11.3	7.9	-2.5	29.9	48.5*
CN1C(=O)C(=Cc2ccccc2OCc2ccc(Cl)cc2)C(=O)N(C)C1=O	66.7*	24.2	36.3	44.3*	6.4	18.3	79.5*
O=C(COc1ccccc1F)N1CCN(CCN2C(=O)c3cccc4cccc(c34)C2=O)CC1	40.7	10.7	-1.8	0.8	-1.0	30.3	x
Cc1nonc1OCCNCCNc1ccc([N+](=O)[O-])c2cccnc12	3.7	4.5	14.3	-3.2	0.6	19.0	x
CCOC(=O)C(O)(c1ccc(NC(=O)c2ccc(Cl)c(Cl)c2)cc1)C(F)(F)F (stereo not drawn)	57.4*	38.6	22.2	-13.3	-3.3	42.9*	49.9*	tim10-1 confirm=34.1*
COc1cccc(C2CC3C(=O)C=CC2N3Cc2ccccc2)c1 (stereo not drawn)	54.6*	39.8	26.4	69.4*	1.6	37.8	47.2*
O=C1NC(=O)C(=Cc2ccc(-c3ccc(Cl)cc3)o2)C(=O)N1	53.7*	20.1	9.9	10.1	5.5	45.4*	55.3*	tim10-1 confirm=7.6
O=C(/C=C/c1ccc(Cl)cc1)NC(=S)N1C[C@H]2C[C@H](C1)c1cccc(=O)n1C2	-6.9	-5.2	-10.7	0.8	-0.7	-8.4	x
